Reference: PubChem BioAssay (NCATS)
Results filed as inconclusive are left out. Activity calls are given as the source filed them. The call rests on the fitted dose curve; in most records, active means well fitted inhibition curve with a large enough effect; inconclusive means small, poorly fitted or top-dose-only effect; inactive means flat fitted curve, though single readings scatter.

What was measured:
Test in all cases: qHTS profiling for inhibitors of Plasmodium falciparum proliferation (AID 504749); further: nearly all actives have a fitted effect of over 60% in size
Settings in all cases: P. falciparum in erythrocytes, SYBR Green DNA, 72 h; series mostly up to 28.7 µM
[1] = tested on: CP194
Summary of the method: (§1)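 P. falciparum-infected erythrocytes (0.3% parasitemia, 2.5% hematocrit) incubated with compound 72 h at 37 C, 5% CO2. Parasite DNA detected by SYBR Green after lysis, overnight at room temperature; normalised to 0.29 uM artemisinin and DMSO.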

[2] = tested on: CP201
Summary of the method: as §1

[3] = tested on: CP203
Summary of the method: as §1

[4] = tested on: CP211
Summary of the method: as §1

[5] = tested on: CP215
Summary of the method: as §1

[6] = tested on: CP217
Summary of the method: as §1

[7] = tested on: CP237
Summary of the method: as §1

[8] = tested on: CP238
Summary of the method: as §1

[9] = tested on: CP247
Summary of the method: as §1

[10] = tested on: CP250
Summary of the method: as §1

[11] = tested on: CP252
Summary of the method: as §1

[12] = tested on: CP256
Summary of the method: as §1

[13] = tested on: CP260
Summary of the method: as §1

[14] = tested on: CP262
Summary of the method: as §1

[15] = tested on: CP265
Summary of the method: as §1

[16] = tested on: CP266
Summary of the method: as §1

[17] = tested on: CP268
Summary of the method: as §1

[18] = tested on: CP269
Summary of the method: as §1

[19] = tested on: CP286
Summary of the method: as §1

[20] = tested on: CP291
Summary of the method: as §1

Measured: Potency

CC(CC=O)CCCC(C)(C)O (configuration not stated)
inactive: [1] | [2] | [3] | [4] | [5] | [6] | [7] | [8] | [9] | [10] | [11] | [12] | [13] | [14] | [15] | [16] | [17] | [18] | [19] | [20]

CC(C)c1nc(N(C)S(C)(=O)=O)nc(-c2ccc(F)cc2)c1/C=C/C(O)CC(O)CC(=O)O (configuration not stated)
inactive: [1] | [2] | [3] | [4] | [5] | [6] | [7] | [8] | [9] | [10] | [11] | [12] | [13] | [14] | [15] | [16] | [17] | [18] | [19] | [20]

Nc1ncnc2c1ncn2[C@H]1CC[C@@H](CO)O1
inactive: [1] | [2] | [3] | [4] | [5] | [6] | [7] | [8] | [9] | [10] | [11] | [12] | [13] | [14] | [15] | [16] | [17] | [18] | [19] | [20]

Cc1c(Cl)cccc1Nc1ncccc1C(=O)O
inactive: [1] | [2] | [3] | [4] | [5] | [6] | [7] | [8] | [9] | [10] | [11] | [12] | [13] | [14] | [15] | [16] | [17] | [18] | [19] | [20]

CN(C)CCOc1ccc(/C(=C(/CCCl)c2ccccc2)c2ccccc2)cc1
inactive: [1] | [2] | [3] | [4] | [5] | [6] | [7] | [8] | [9] | [10] | [11] | [12] | [13] | [14] | [15] | [16] | [17] | [18] | [19] | [20]

CC1CCCCN1CCCOC(=O)c1ccccc1 (configuration not stated)
inactive: [1] | [2] | [3] | [4] | [5] | [6] | [7] | [8] | [9] | [10] | [11] | [12] | [13] | [14] | [15] | [16] | [17] | [18] | [19] | [20]

O=C(/C=C/c1cccc(F)c1)NC1CC1
inactive: [1] | [2] | [3] | [4] | [5] | [6] | [7] | [8] | [9] | [10] | [11] | [12] | [13] | [14] | [15] | [16] | [17] | [18] | [19] | [20]

Cc1ccccn1
inactive: [1] | [2] | [3] | [4] | [5] | [6] | [7] | [8] | [9] | [10] | [11] | [12] | [13] | [14] | [15] | [16] | [17] | [18] | [19] | [20]

Nc1ncnc2c1ncn2CCOCP(=O)(O)O
inactive: [1] | [2] | [3] | [4] | [5] | [6] | [7] | [8] | [9] | [10] | [11] | [12] | [13] | [14] | [15] | [16] | [17] | [18] | [19] | [20]

O=C(O)c1ccc(OCCn2ccnc2)cc1
inactive: [1] | [2] | [3] | [4] | [5] | [6] | [7] | [8] | [9] | [10] | [11] | [12] | [13] | [14] | [15] | [16] | [17] | [18] | [19] | [20]

CC1(C)S[C@@H]2[C@H](NC(=O)C3(N)CCCCC3)C(=O)N2[C@H]1C(=O)O
inactive: [1] | [2] | [3] | [4] | [5] | [6] | [7] | [8] | [9] | [10] | [11] | [12] | [13] | [14] | [15] | [16] | [17] | [18] | [19] | [20]

FC(F)(F)COCC(F)(F)F
inactive: [1] | [2] | [3] | [4] | [5] | [6] | [7] | [8] | [9] | [10] | [11] | [12] | [13] | [14] | [15] | [17] | [18] | [19] | [20]

[O]=[Bi][O][Bi]=[O]
inactive: [1] | [2] | [3] | [4] | [5] | [6] | [7] | [8] | [9] | [10] | [11] | [12] | [13] | [14] | [15] | [17] | [18] | [19] | [20]

CCC(O)c1ccccc1 (configuration not stated)
inactive: [1] | [2] | [3] | [4] | [5] | [6] | [7] | [8] | [9] | [10] | [11] | [12] | [13] | [14] | [15] | [17] | [18] | [19] | [20]
